In ChEMBL document CHEMBL3988442, “University of Dundee, Small-Polar-MMV Screening Library” (2021):

Experiments:
[1] = target: T1, Aspartate--tRNA(Asp/Asn) ligase (Mycobacterium tuberculosis (strain ATCC 25618 / H37Rv)) (UniProt P9WFW3); test: Assay for Asp RNA synthetase-1 from Mycobacterium tuberculosis; type: functional; parameters: scale not given: direction of the effect not stated beside the values; settings: 30 µM; also: in the data most compounds retested in dose-response had high values
T1 sequence (whole entry): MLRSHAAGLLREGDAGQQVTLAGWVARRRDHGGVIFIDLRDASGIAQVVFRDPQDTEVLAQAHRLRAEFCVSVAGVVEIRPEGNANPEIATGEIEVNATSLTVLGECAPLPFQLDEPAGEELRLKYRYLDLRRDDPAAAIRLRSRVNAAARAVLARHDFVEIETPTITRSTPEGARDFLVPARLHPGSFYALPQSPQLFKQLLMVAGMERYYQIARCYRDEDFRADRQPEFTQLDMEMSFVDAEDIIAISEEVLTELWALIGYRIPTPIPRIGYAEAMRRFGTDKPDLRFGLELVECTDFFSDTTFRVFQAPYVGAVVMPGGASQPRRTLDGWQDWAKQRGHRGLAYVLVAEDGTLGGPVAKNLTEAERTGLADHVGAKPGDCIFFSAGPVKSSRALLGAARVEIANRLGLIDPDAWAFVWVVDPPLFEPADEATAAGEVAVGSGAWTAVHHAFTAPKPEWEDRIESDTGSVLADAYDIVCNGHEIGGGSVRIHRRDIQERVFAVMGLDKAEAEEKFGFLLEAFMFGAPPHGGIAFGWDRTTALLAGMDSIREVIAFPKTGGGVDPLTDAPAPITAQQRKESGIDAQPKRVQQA

[2] = target: Shiga toxin 2 (Escherichia coli O157:H7) (UniProt P09385+P09386); test: E. coli 0.157:H7 Shiga Toxin SOP - stx2 screening assay; type: functional; parameters: scale not given: direction of the effect not stated beside the values; settings: 30 µM

Row | SMILES | Percent Effect [1] | Percent Effect [2]
1 | Cc1cnc(Nc2nccnc2C2CCN(C)CC2)s1 | -3.37% | -20.6%
2 | Cc1noc(C(C)N2CCN(CC(=O)N3CCOCC3)CC2)n1 (stereo unspecified) | -8.27% | -0.00886%
3 | Cc1ccc(C)c(OCCN2CCC(N3CCNC3=O)CC2)c1 | 0.583% | -1.43%
